Source: ChEMBL document CHEMBL4513216, “Probing the Open Global Health Chemical Diversity Library for Multistage-Active Starting Points for Next-Generation Antimalarials” (ACS Infect Dis, 2020)
The whole screen tested about 68,000 compounds, of which about 2,700 (4%) showed an effect of 50% or more. This is one part of a sample in which strong results are shown more often than they occur.

system: Plasmodium berghei; assay: Screen against P. berghei liver stage (PbLuc), transformed with Luciferase, at 2uM; type: functional, HepG2; conditions: tested at 2 uM

| Structure (SMILES) | INHIBITION |
| --- | --- |
| CCC(CC)n1nc(C)cc1NC(=O)C1CCCO1 (configuration not stated) | 53.61% |
| CCC(Nc1nnnn1-c1ccccc1)C(=O)Nc1nc(C)cs1 (configuration not stated) | -13.81% |
| C[C@@H]1CN(CC(C)(C)N2CCCCC2)CC[C@@]1(O)C1CC1 | 12.62% |
| CC(=O)c1ccc(Cl)c(Cl)c1OCC(=O)NC(C)C | 26.27% |
| CCN1CC2(CC1=O)CN(Cc1ccccn1)CCN(C(C)=O)C2 (configuration not stated) | 28.2% |
| CC[C@H](C)[C@H](NC(=O)Cc1csc(-c2cccc(Cl)c2)n1)C(=O)O | 13.05% |
| CCC(CC)NC(=O)c1ncn2c1CN(CC)S(=O)(=O)c1ccccc1-2 | 14.52% |
| CC(C)N1CCC2(CCCN(C(=O)c3cncn3C)C2)CC1 | 51.36% |
| N#Cc1cccc(CS(=O)(=O)NC(Cc2ccccc2)C(N)=O)c1 (configuration not stated) | 18.29% |
| COCCN1CCN(Cc2cnc(C)nc2)CC1 | 17.8% |
| Cc1cc(CN2CCC(N(C)Cc3noc(C4CC4)n3)C2)no1 (configuration not stated) | -17.31% |
| CN1CCN(C(=O)c2cccn2C)c2ccccc2C1 | -9.98% |
| Cc1nn(C)c(N(C)C)c1CNCC(O)c1ccccc1F (configuration not stated) | 49.9% |
| CCN(Cc1cccc(-c2ccncc2)c1)S(C)(=O)=O | 63.1% |
| O=C1COC2(CCN(Cc3cccnc3)CC2)CN1 | 11.87% |
| CN(CC(=O)N1CCOCC(CO)C1)Cc1ccccn1 (configuration not stated) | 14.96% |
| Cc1cccc(CN2CCc3c(nc(N4CCC(C)CC4)[nH]c3=O)C2)n1 | 23.94% |
| Cc1cc(C2CCNCC2)nc(-c2ccsc2)n1 | 24.98% |
| CN1CCN(Cc2ccccc2Oc2ccc(C(N)=O)cn2)CC1 | 8.73% |
| CO[C@@H]1CCC[C@@H](N(C)C(=O)c2cc(F)ccc2F)[C@H]1O | 53.16% |
| CCOCC(=O)N1CCC[C@]2(C[C@@H](OCc3ccncc3)CO2)C1 | 55.15% |
| N#CC1(C(=O)N2CCN(Cc3cscn3)CC2)CCCCC1 | 52.17% |
| COC(=O)Cn1c(=O)[nH]c2cn(-c3ccc(F)cc3)c(=O)n21 | -3.97% |
| CC(=O)NCCCSC1CCN(c2c(F)cccc2F)C1=O (configuration not stated) | 41.07% |
| CN(Cc1nnc(C2CC2)n1C)C1CCN(CCc2cnn(C)c2)C1 (configuration not stated) | 81.1% |
| CO[C@H]1CC[C@H]2[C@H]1OCCN2C(=O)C1=CCCC1 | 28.81% |

| Structure (SMILES) | INHIBITION |
| --- | --- |
| CC(c1cn2ncsc2n1)n1cc2[nH]cccc-2c1=O (configuration not stated) | 30.09% |
| Cc1ccc(CN2CCn3c(C(=O)N(C)C)cnc3C2)cc1 | 7.77% |
| CNC(=O)COC(=O)c1cccc(-n2ccc(C(F)(F)F)n2)c1 | 10.31% |
| CC1(C(=O)NCc2ccsc2)CCOCC1 | 5.75% |
| CCOCc1cnc2n1CCN(C(=O)Cc1cccs1)C2C (configuration not stated) | -24.63% |
| CC(CNC(=O)c1ccncc1F)Oc1ccc(F)cc1 (configuration not stated) | 23.79% |
| Cc1cc(C(=O)N(C)Cc2cccs2)nc(N2CCCCC2)n1 | -14.24% |
| CCC(=O)N1CCC2(CC1)CC(CC(N)=O)c1ccc(F)cc12 (configuration not stated) | -10.13% |
| CCc1nc(CC2CN(c3ncnc4nc(C)cc(C)c34)CCO2)no1 (configuration not stated) | 5.1% |
| Cc1cc(C(=O)N2CCN(C(=O)CCC3CCCCC3)CC2)n(C)n1 | 74.44% |
| c1cc(-c2cnccn2)cc(-c2ccn(CCN3CCCCC3)n2)c1 | 11.33% |
| CC(C)c1[nH]c2ncccc2c1CN1CCC(O)CC1 | 14.73% |
| NCCO[C@H]1C[C@@H](O)C12CCN(C1Cc3ccccc3C1)CC2 | -17.86% |
| CC/C=C(/C)C(=O)NS(=O)(=O)c1ccc(C#N)cc1C(F)(F)F | 6.08% |
| O=S(=O)(Cc1c(F)cccc1Cl)NCCCN1CCCCCC1 | 53.19% |
| O=C(c1ccon1)N1CCN(c2ccncc2Cl)CC1 | 39.5% |
| CCn1c(=O)nc(N)c2c(-c3ccc(OC)cc3)csc21 | -37.19% |
| CCc1nc(-c2noc3ccc(C(=O)NCCN(C)C)cc23)co1 | -18.52% |
| CC(NC(=O)c1cc(-c2cccc(Cl)c2)no1)C(=O)N(C)C (configuration not stated) | 50.59% |
| O=C(c1ccccn1)N1Cc2nccn2CC(COc2cccnc2)C1 (configuration not stated) | -28.34% |
| CCc1nnc(Nc2cccc(C3CCCN(CC(C)(C)C)C3)n2)s1 (configuration not stated) | 53.05% |
| CCc1ncncc1C(=O)NCCNS(=O)(=O)c1ccccc1 | 48.68% |
| CCCc1nc(CNc2cccc(C(=O)N3CCCC(O)C3)c2)no1 (configuration not stated) | 24.55% |
| NC(=O)COc1cccc(CN2CCCC2c2ccc[nH]2)c1 (configuration not stated) | -4.58% |
| CC(C)(C)c1nc(CN2CCN(C(=O)c3cnccn3)CC2)cs1 | 8.5% |
| Cc1noc(C(C)N2CCN(CCOCC(F)(F)F)CC2)n1 (configuration not stated) | 36.95% |
